# Measured values reported in PMC4336329 (PLoS ONE, 2015).
# The campaign covered roughly 310,000 compounds. About 14,000 (4.5%) showed an effect of 50% or more. Effects have a minus sign here. Shown is part of a subset that was picked to be rich in strong results.
# Biological target: human ether-à-go-go-related gene (hERG) potassium channel (human, UniProt Q12809)
# Test: primary screen, population patch clamp on CHO cells stably expressing hERG; higher = less effect of the substance
# Protocol: Briefly, Chinese hamster ovary (CHO) cells stably expressing the hERG channel were dislodged from tissue culture flasks and dispensed into PPC plates. […] During the recording, background leak currents were estimated by a 100 ms step to -80 mV from an initial holding potential of -70 mV and subtracted from the subsequent current measurement. The campaign was conducted in two phases using slight differences in recording protocol. In the first phase, the initial voltage pulse used a 100 ms step to -30 mV from a holding potential of -70 mV, a 2 s conditioning step to +25 mV, and a 2 s test step to -30 mV. During the second phase of the screen, the potential during the conditioning step was raised to +45 mV. In both phases of the campaign, a secondary voltage pulse was applied using the same parameters as the second phase initial pulse. The initial and secondary pulses were applied in the absence of compound, and upon application of 1 μM and 10 μM test concentrations. […]
# 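Note: peak tail current of the secondary pulse compared with the same well before compound.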
# human ether-à-go-go-related gene (hERG) potassium channel, sequence (Q12809 whole entry, looked up): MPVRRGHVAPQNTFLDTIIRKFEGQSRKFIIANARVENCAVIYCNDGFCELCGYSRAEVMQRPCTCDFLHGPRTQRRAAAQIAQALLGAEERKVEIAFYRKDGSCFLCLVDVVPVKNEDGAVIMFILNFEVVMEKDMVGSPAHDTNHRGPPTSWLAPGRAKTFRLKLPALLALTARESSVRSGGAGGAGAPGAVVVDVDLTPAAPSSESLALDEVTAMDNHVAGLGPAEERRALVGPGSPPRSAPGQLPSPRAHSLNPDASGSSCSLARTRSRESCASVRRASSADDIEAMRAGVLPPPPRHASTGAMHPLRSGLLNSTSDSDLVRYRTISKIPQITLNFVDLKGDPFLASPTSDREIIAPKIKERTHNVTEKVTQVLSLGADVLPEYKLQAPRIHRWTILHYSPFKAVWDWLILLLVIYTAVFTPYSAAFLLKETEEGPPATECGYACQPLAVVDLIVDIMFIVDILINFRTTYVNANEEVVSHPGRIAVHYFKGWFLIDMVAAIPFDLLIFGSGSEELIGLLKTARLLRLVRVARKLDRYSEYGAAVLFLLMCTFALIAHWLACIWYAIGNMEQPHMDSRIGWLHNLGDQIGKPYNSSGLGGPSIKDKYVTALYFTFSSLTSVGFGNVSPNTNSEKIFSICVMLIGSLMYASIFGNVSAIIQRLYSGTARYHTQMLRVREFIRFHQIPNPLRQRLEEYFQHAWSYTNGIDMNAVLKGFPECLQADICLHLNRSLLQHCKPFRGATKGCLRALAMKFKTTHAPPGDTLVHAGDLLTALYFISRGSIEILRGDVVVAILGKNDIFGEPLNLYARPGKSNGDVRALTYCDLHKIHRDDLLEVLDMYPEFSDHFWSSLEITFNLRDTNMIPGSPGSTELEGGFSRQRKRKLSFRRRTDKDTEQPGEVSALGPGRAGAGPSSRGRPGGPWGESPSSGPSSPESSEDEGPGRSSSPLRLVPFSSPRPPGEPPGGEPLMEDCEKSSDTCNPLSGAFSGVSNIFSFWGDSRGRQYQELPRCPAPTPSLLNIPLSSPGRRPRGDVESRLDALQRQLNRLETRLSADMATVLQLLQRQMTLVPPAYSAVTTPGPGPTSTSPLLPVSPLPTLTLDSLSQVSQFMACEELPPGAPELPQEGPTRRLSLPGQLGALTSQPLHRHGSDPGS
row,Compound,"hERG current change (%, negative = inhibition) at 10uM"
1,CC(CN1CCCCC1)OC(=O)C(C)(c1ccccc1)c1ccccc1.Cl (stereo not drawn),-52.3%
2,CC(C)c1ccc(S(=O)(=O)N2CCN(C(=O)n3ccnc3)CC2)cc1,-35.8%
3,CCOc1cc(C(=O)OC(C)C(=O)Nc2ccc(S(N)(=O)=O)cc2)ccc1OCC(=O)N1CCOCC1 (stereo not drawn),-5.65%
4,CCOC(=O)C1(CCCc2ccccc2)CCN(C(=O)CCCn2cncn2)CC1,-44.1%
5,COc1ccc(S(=O)(=O)NCC2CCCN(Cc3ccccc3Cl)C2)cc1 (stereo not drawn),-37.9%
6,Cc1ccc(C(=O)CSc2nnc(-c3cccnc3)n2N)cc1,-15.2%
7,Nc1nc(SCc2ccc(Cl)c(Cl)c2)n[nH]1,10.4%
8,CCCCCOP(=O)(OCCCCC)C1(NS(=O)(=O)c2ccccc2)C=CC(=O)c2ccccc21 (stereo not drawn),9.76%
9,COc1ccc(NC(=O)N2CCN(S(=O)(=O)c3ccc(F)cc3)CC2)c(OC)c1,-6.4%
10,O=C(Oc1ccc2ccccc2c1)C1CCC1,17%
11,COc1cc(-c2nc(S(=O)(=O)c3ccc(Cl)cc3)c(N3CCOCC3)o2)cc(OC)c1OC,-3.17%
12,Cc1ccc(S(=O)(=O)N(C)C)cc1NC(=O)COC(=O)CC1CCCC1,-74.2%
13,O=C(NCCNc1ccc(Cl)cc1[N+](=O)[O-])c1ccccc1F,3.81%
14,COc1ccc(-n2nc(C(=O)NCC(=O)Nc3ccccn3)c3ccccc3c2=O)cc1,10.6%
15,CCOC(=O)c1nn(-c2ccccc2)c2nnc(Cc3ccc(Cl)cc3)c(=O)n12,3.57%
16,Cc1ccc(NC(=O)Cn2c(CCC(=O)O)ccc2-c2cccs2)cc1Cl,-75.3%
17,Cc1ccc(C(=O)CSc2nnc(-c3ccncc3)n2C)cc1,-3.2%
18,O=C(CN1CCCN(S(=O)(=O)c2ccc(F)cc2)CC1)Nc1cccc(F)c1,-50.3%
19,FC(F)(F)c1cccc(Nc2nc(N3CCOCC3)nc(N3CCOCC3)n2)c1,15.6%
20,CN(CC(=O)Nc1ccc(Cl)cc1)C(=O)CCNC(=O)c1ccc(Cl)cc1,-67.7%
21,CCOc1ccc(NC(=O)CN2CCN(CC(=O)Nc3ccc4c(c3)OCO4)CC2)cc1,-76.1%

row,Compound,"hERG current change (%, negative = inhibition) at 10uM"
1,CCOC(=O)C1(CC2CC2)CCN(Cc2cnc(-c3ccc(OC)cc3)nc2)CC1,-21.9%
2,COc1ccccc1NC(=S)N(CCCN1CCOCC1)Cc1cccs1,-35.6%
3,O=c1cc(-c2ccccc2)[nH]n1-c1nc2ccccc2s1,14.2%
4,Cc1ccc(C)c(Cn2nnc3c(=O)[nH]c(C4CCCN(C(=O)c5ccco5)C4)nc32)c1 (stereo not drawn),-38.3%
5,CCN(CC)C(=N)/C(C#N)=N/Nc1ccccc1,-15.7%
6,Cn1ccnc1SCC(=O)Nc1nc2c(F)c(F)c(F)cc2s1,11.3%
7,COc1ccc(C[C@H]2CN3C(=NC[C@H]3Cc3ccccc3)N2CCNC(=O)c2ccc(C)c(Br)c2)cc1,-69%
8,CC(C(=O)NCCCc1ccccc1)n1cccc1C(=O)c1ccccc1 (stereo not drawn),-5.48%
9,CC(=O)Nc1ccc2nc(NC(=O)c3ccc([N+](=O)[O-])s3)sc2c1,8.75%
10,CCOc1ccc(NC(=O)CSc2nc3ccccc3c(=O)n2CCCC(=O)NCC2CCCO2)cc1 (stereo not drawn),3.34%
11,NC(=O)CC(NC(=O)c1cccc(Br)c1)c1ccc(NC2CCCCCCC2)c([N+](=O)[O-])c1 (stereo not drawn),6.95%
12,CCC(C)Sc1nc2c(c(=O)[nH]c(=O)n2C)n1C (stereo not drawn),-4.04%
13,O=C(Nc1cccnc1)c1ccc(Cl)c(Cl)c1,10.3%
14,CN(C(=O)COC(=O)CSc1cc(Cl)ccc1Cl)c1c(N)n(Cc2ccccc2)c(=O)[nH]c1=O,-0.021%
15,CN(C)c1nc(NCc2ccccc2)nc(N/N=C/c2ccc(Br)cc2)n1,13.3%
16,NC(N)=Nc1nc(-c2ccccc2)c2cc(F)ccc2n1,-66.2%
17,O=C(NCc1ccon1)c1ccc(OC2CCN(CCc3ccccc3)CC2)cc1,-66.6%
18,COc1ccccc1OCc1ccc(C(=O)N(C)c2ccccc2)o1,7.76%
19,Cn1c(=O)oc2cc(S(=O)(=O)NCCC(=O)N3CCN(c4ccccc4F)CC3)ccc21,-17%
20,O=C(N/C(=C/c1ccc(Cl)cc1)c1nc2ccccc2[nH]1)c1ccco1,9.34%
21,COc1cccc(C2=CC(=O)C[C@H](c3ccc(Cl)cc3)C2)c1,15.4%
